# Screen size: about 1,200 compounds; about 210 (18%) were called active. A selection follows. Unmarked numbers belong to inactive results. Rule as the data show it: active = inhibition above about 30%; inactive = the rest.
# Assay: HTRF signal interference by compounds, confirmation, artefact control for SUMOylation inhibitor project, biochemical, uHTS (AID 2069)
# Conditions: HTRF interference counterscreen, fluorescence, at 35 µM, hits give high values
row,Structure (SMILES),inhibition
1,Cc1cccc(C)c1OCC(=O)N=Nc1c(O)[nH]c2ccc(Br)cc12,-1.15%
2,CC(=O)NC1C(=O)N(CCN2CCOCC2)c2ccc(Cl)cc21 (stereo not given),25.8%
3,O=C1C(=O)c2ccccc2C(O)=C1CCCCl,-11.4%
4,CCCC(=O)NC(=S)Nc1cccc2c(O)cccc12,11.1%
5,O=c1oc2cc(O)ccc2cc1-c1ccc(F)cc1,45.8% (active)
6,N#Cc1ccsc1NC(=O)CN1CCN(c2ccc(O)cc2)CC1,14.3%
7,Cc1ccc(-c2nc3cc(N)ccc3o2)cc1,55.7% (active)
8,COc1cc([N+](=O)[O-])cc(/C=N/NC(=O)CC#N)c1O,21.6%
9,Cc1ccc(NC2=CC(=O)C(=O)c3ccccc32)cc1,-12.4%
10,O=C(Cc1cc(=O)oc2cc(O)ccc12)NCC1CCC(C(=O)O)CC1 (stereo not given),44.1% (active)
11,O=c1c2ccccc2nc(COc2ccccc2)n1/N=C/c1cc([N+](=O)[O-])ccc1O,-7.1%
12,O=C(N/N=C/c1ccc(N2CCOCC2)cc1)c1ccccc1NS(=O)(=O)c1cccs1,24.1%
13,Cc1ccc(Nc2nc(=O)c3cc([N+](=O)[O-])ccc3s2)cc1,5.9%
14,COc1ccc(S(=O)(=O)C(C#N)c2nc3ccccc3nc2N2CCC(C)CC2)cc1 (stereo not given),-6%
15,CC(C)(C)C1CCC2(CC1)Nc1cccc3cccc(c13)N2,-2.5%
16,NC(=O)c1sc2nc(-c3ccco3)ccc2c1N,41.8% (active)
17,C=CCOc1c(Cl)cc(CNc2ccc3[nH]c(=O)[nH]c3c2)cc1OC,-12.6%
18,C=CCn1c(NS(=O)(=O)c2ccccc2)c(S(=O)(=O)c2ccc(C)cc2)c2nc3ccccc3nc21,23.6%
19,CCc1ccc2c(c1)c1nc(C)sc1n2CC,0.45%
20,COc1cc(OC)c2c(O)c3c(c(-c4c5c(c(O)c6c(OC)cc(OC)cc46)CO[C@@H](C)[C@H]5O)c2c1)[C@H](O)[C@H](C)OC3,11%
21,N=C1S/C(=C\c2ccc(O)cc2)C(=O)N1c1ccc(F)cc1,14.8%
22,Cc1cc(OC(C(=O)O)c2ccccc2)c2c(C)c(Cc3ccccc3)c(=O)oc2c1 (stereo not given),21.4%
23,Cc1ccccc1S(=O)(=O)Nc1nc2ccccc2nc1N1CCc2ccccc2C1,-3.1%

row,Structure (SMILES),inhibition
1,CC1=NN(c2ccccc2)C(=O)C1,7.95%
2,NS(=O)(=O)c1ccc(NC(=O)c2ccc(-c3ccccc3)cc2)cc1,-3.1%
3,CN(C)c1cccc(C(=O)OCc2cc(=O)oc3cc(O)ccc23)c1,3.4%
4,CCN(C(=S)Nc1cc(S(=O)(=O)N2CCOCC2)ccc1Cl)c1cccc2ccccc12,-26.1%
5,COc1ccccc1/C=C/C=N/NC(=O)c1cc(-c2ccco2)[nH]n1,1.9%
6,CC1=C(C#N)C(=O)NC(=O)/C1=C/c1ccc(-c2ccc(S(N)(=O)=O)cc2)o1,19.2%
7,CCOC(=O)N1CCN(C(=O)c2cccn3c(=O)c4cc(Cl)ccc4nc23)CC1,43.5% (active)
8,CC1N(C)c2cccc3cccc(c23)N1C,-9.25%
9,Cc1ccc(/C=N/NC(=O)c2cccc(S(=O)(=O)Nc3cccc(Cl)c3)c2)o1,9.55%
10,O=c1c2cc(N3CCOCC3)ccc2[nH]c(=S)n1CC1CCCO1 (stereo not given),55.1% (active)
11,Nc1ncnc2c1ncn2C1OC(COP(=O)(O)O)C(O)C1O (stereo not given),-7%
12,Cc1[nH]n(-c2ccccc2)c(=O)c1C(C[N+](=O)[O-])c1ccc(Br)cc1 (stereo not given),-5.3%
13,N#C/C(=C/c1ccc(-c2cc(C(=O)O)cc(C(=O)O)c2)o1)c1nc2ccccc2s1,13.9%
14,COC(=O)c1scc(C)c1NC(=O)C(Cl)c1ccccc1 (stereo not given),0.85%
15,Cc1ccc(-n2c(-c3cc(-c4ccco4)[nH]n3)n[nH]c2=S)c(Br)c1,16.4%
16,COc1ccccc1/C=C/C=c1\sc2nc(=O)c(Cc3ccccc3)nn2c1=O,0.1%
17,CC(=O)C1=C(C)OC2(O)c3ccccc3C(=O)C12O (stereo not given),-21.7%
18,COc1ccc(CNC(=O)c2c(C)oc3c2C(=O)c2ccccc2C3=O)cc1,5.35%
19,Cc1cc(=O)[nH]c(SCC(=O)c2ccc(O)c(O)c2)n1,7.45%
20,COc1cccc2c(SCC(=O)N/N=C/c3ccc(O)cc3O)cc(C)nc12,15.7%
21,CC1=NN(c2ccc(C)cc2C)C(=O)C1C(c1cccc(O)c1)C1C(=O)N(c2ccc(C)cc2C)N=C1C (stereo not given),-2.1%
22,Cc1cc(/C=C2\C(=N)N3N=C(c4ccco4)SC3=NC2=O)c(C)n1Cc1ccccc1,7.7%
23,NC(=O)CC(NC(=O)Cc1ccc(Br)cc1)c1ccc(NCCOc2ccccc2)c([N+](=O)[O-])c1 (stereo not given),7.3%

row,Structure (SMILES),inhibition
1,COc1ccc(-c2csc(CCN3N=C(C)CC3=O)n2)cc1,-4.6%
2,Cc1cc2n(n1)SC(Nc1cccc3ccccc13)N2 (stereo not given),-6.45%
3,Cc1ccc2c(SCC(=O)NCc3ccco3)nc(-c3ccc(F)cc3)nc2c1,-4.7%
4,CC(C)N1CCC2(CC1)C(C#N)=C(N)NC(S)=C2C#N,33.9% (active)
5,COCCNC(=O)Nc1ccc2nc(-c3ccco3)c(-c3ccco3)nc2c1,52.4% (active)
6,Oc1ccc(Br)cc1CNc1cccc2cccnc12,-17.6%
7,O=[N+]([O-])c1cc(Cl)cc(/C=N/NC(=S)Nc2ccc(S(=O)(=O)N3CCOCC3)cc2)c1O,80.5% (active)
8,O=c1[nH]c(Nc2ccccc2)cc2ccccc12,41% (active)
9,CCc1ccc(/C=C2/SC(=S)N(CCC(=O)Nc3ccc(C(=O)O)cc3)C2=O)cc1,8.2%
10,O=Cc1cn(-c2ccccc2)nc1-c1cc2cc(O)ccc2oc1=O,11.8%
11,COc1ccc(C=Nc2cccc3ncccc23)cc1,-4.65%
12,O=C1C=C(O)c2c(O)cccc2C1=O,-24.9%
13,Cc1ccccc1N=Cc1cc2c(cc1[N+](=O)[O-])OCO2,-2.65%
14,COCCn1c(-c2cccs2)csc1=Nc1cccnc1,3.35%
15,Cc1[nH]n(-c2ncc(-c3ccccc3)s2)c(=O)c1C(c1ccc(Cl)cc1)C(C#N)C#N (stereo not given),-20.6%
16,CCOc1cc2c(C#N)c(N3CCOCC3)nc(N)c2c(N)n1,51.2% (active)
17,CCN(CC)C(=O)COc1ccc2oc(-c3ccco3)cc(=O)c2c1,43.6% (active)
18,Cc1ccc(C)c(S(=O)(=O)c2c(N)n(/N=C/c3ccco3)c3nc4ccccc4nc23)c1,-11.7%
19,CN(C)c1cccc2c(S(=O)(=O)N3CCCC3)cccc12,36.4% (active)
20,O=C(Nc1ccccc1F)Nc1cc(S(=O)(=O)N2CCOCC2)ccc1N1CCCC1,6.3%
21,CC(=O)c1sc2nc(-c3ccco3)ccc2c1N,48.3% (active)
22,O=C(CCc1ccccc1)NNc1cc(N2CCCCC2)nc(N2CCCCC2)n1,14.2%
23,CCOc1ccccc1CNc1ccc(O)cc1,-10.2%

row,Structure (SMILES),inhibition
1,COc1ccc2nc(/C(C#N)=C\c3ccc(C(=O)O)cc3)[nH]c2c1,47.6% (active)
2,Fc1cccc(Cl)c1C1Nc2cccc3cccc(c23)N1,-14.8%
3,CCOC(=O)N1CCN(C2=C(NS(=O)(=O)c3ccc(C)cc3)C(=O)c3ccccc3C2=O)CC1,-12.7%
4,O=C(N/N=C/c1ccc(F)cc1)c1cc(-c2ccco2)nc2ccccc12,13%
5,CCOc1ccc(C2Nc3cccc4cccc(c34)N2)cc1OC,-29.6%
6,Cc1cccn2cc(-c3ccc(S(=O)(=O)N4CCOCC4)cc3)nc12,40.8% (active)
7,O=C(Nc1ccc2oc(-c3ccc4ccccc4c3)nc2c1)c1ccc2c(c1)OCCO2,8.15%
8,O=C(c1cccn2c(=O)c3cc(Cl)ccc3nc12)N1CCOCC1,44.6% (active)
9,Cc1ccc(N2CCN(Cc3ccccc3)CC2=O)c(C)c1,-6.45%
10,S=C(Nc1ccc2nsnc2c1)N1CCCC1,35.6% (active)
11,S=c1[nH]nc(-c2ccc(Cl)cc2)n1/N=C/C=C/c1ccco1,-4.3%
12,O=[N+]([O-])c1ccc(N2CCN(CCO)CC2)c2ncccc12,-19.1%
13,COc1ccc(Cc2n[nH]c(=S)n2NC(=O)Nc2ccc(C)cc2)cc1,20.8%
14,O=C1N(c2ccc(Cl)c(Cl)c2)CN(Cc2ccccc2)CN1n1cnnc1,13.3%
15,Cc1ccc(S(=O)(=O)C(C#N)c2nc3ccccc3nc2N2CCCC2)cc1 (stereo not given),-7.1%
16,CC(C)(C)OC(=O)c1c(N)n(CCCN2CCCC2=O)c2nc3ccccc3nc12,41.4% (active)
17,OCCNC(=S)Nc1ccc2nsnc2c1,10.1%
18,C/C(CCc1ccco1)=N\NC(=O)CNc1cccc2ccccc12,22.1%
19,CNS(=O)(=O)c1ccc2nc(NC(=O)/C=C/c3ccco3)sc2c1,25.6%
20,O=C(O)c1cccc(N2C(=O)/C(=C/c3ccc(SCc4ccc(Cl)cc4)o3)SC2=S)c1,14.9%
21,O=[N+]([O-])c1c(NCCCO)cc(Sc2nc3ccccc3s2)c2nonc12,3.25%

# Reference: PubChem BioAssay AID2069 (Sanford-Burnham Center for Chemical Genomics, 2009)
